The results in this text go back to PubChem BioAssay.

Assay [1] has as its system Wnt5a (protein binding on small-molecule microarray). The experiment in a line: Wnt5a binders on small-molecule microarray, primary screen, biophysical, 635/667 nm fluorescence (AID 1142).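 Also: fluorescence read at 667 nm with signal to noise per printed feature.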 The settings on record: 635 nm fluorescence, higher = more signal.
Assay [2] can be described thus: cell viability in Huh7 cells, primary screen, cytotoxicity control for HCV replication inhibitor project, CellTiter-Glo luminescence, basal, 48 h (AID 1143).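 Also: Huh7 hepatoma cells carrying a hepatitis C replication reporter with no stimulus; test concentration not given here.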 The settings on record: Huh7 HCV replicon, higher = more signal, called active from +8 up or from −8 down. (Cellular ATP, detected with luciferase, serves as a proxy for viable cell number.)
Assay [3] is described as follows: P. aeruginosa biofilm formation inhibitors, primary screen, PAO1 strain, BacTiter-Glo luminescence, LB-PBS (AID 1144). The settings on record: 12 h, higher = more signal.
A short description of assay [4]: CREB reporter modulators without forskolin, primary screen, cell-based, PC12, CRE-LacZ reporter, unstimulated (AID 1145). To be noted: no forskolin, luminescence, 4.5 h, higher = more signal, called active from +8 up or from −8 down.
Assay [5] in a line: CREB reporter modulators under forskolin, primary screen, cell-based, PC12, CRE-LacZ reporter, forskolin-stimulated (AID 1146).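 Also: PC12 cells with 6xCRE LacZ reporter stimulated by forskolin 10 µM; beta-galactosidase reporter signal reflecting CREB driven transcription.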 To be noted: luminescence, 4.5 h, higher = more signal, called active from +8 up or from −8 down.
The target of assay [6] is Streptavidin (Streptomyces avidinii) (UniProt P22629). The experiment in a line: streptavidin binders on small-molecule microarray, primary screen, artefact control for SMM compound annotation, biophysical, 635/667 nm fluorescence (AID 1147).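 Also: signal reflects streptavidin binding to arrayed compounds as a control protein.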 To be noted: streptavidin binding, higher = more signal.
Assay [7] in a line: small-molecule binders of probe aInhba, primary screen, biochemical, small-molecule microarray, 635/667 nm fluorescence (AID 1148).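 Also: score merges 667nm spot fluorescence with signal-to-noise for antibody binding to printed compounds.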 To be noted: higher = more signal.
For assay [8], the target named is Torsin-1A (Homo sapiens) (UniProt O14656). The experiment in a line: torsin A binders from cell lysate, primary screen, small-molecule microarray, wild-type, 635/667 nm (AID 1149). To be noted: COS7 hTOR1A-WT lysate, 635 nm fluorescence, higher = more signal.
The target is the same in assay [9]. The experiment in a line: small-molecule binders of mutant TOR1A in lysate, primary screen, cell lysate, small-molecule microarray, COS7 lysate, 635/667 nm fluorescence (AID 1150).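 Also: score pools 667 nm emission and signal to noise measuring lysate protein binding.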 The settings on record: COS7 hTOR1A mutant lysate, 635 nm fluorescence, higher = more signal.
The subject of assay [10] is Sonic hedgehog protein (Shh). The experiment in a line: small-molecule binders of Shh protein, primary screen, biochemical, small-molecule microarray, 635/667 nm fluorescence (AID 1151).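 Also: Shh protein binding to compounds spotted on small-molecule microarray slides; score combines spot fluorescence intensity with signal-to-noise across triplicate slides.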 The settings on record: small-molecule microarray binding, 635 nm fluorescence; higher = more signal.

SMILES strings stand for the structures. Active and inactive are the calls of the source. Unless noted, no rule for the calls is given here.

Sequence of Torsin-1A (Homo sapiens) (O14656 whole entry, looked up): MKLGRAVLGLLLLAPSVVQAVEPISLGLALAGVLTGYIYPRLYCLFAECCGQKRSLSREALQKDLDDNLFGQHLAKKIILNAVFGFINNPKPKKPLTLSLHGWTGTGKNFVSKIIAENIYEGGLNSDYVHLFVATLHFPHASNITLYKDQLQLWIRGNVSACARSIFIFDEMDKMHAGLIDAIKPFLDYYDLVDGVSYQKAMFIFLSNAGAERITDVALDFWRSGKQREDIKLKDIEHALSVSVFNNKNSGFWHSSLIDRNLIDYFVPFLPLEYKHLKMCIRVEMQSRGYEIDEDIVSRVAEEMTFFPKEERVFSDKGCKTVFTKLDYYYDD
Sequence of Streptavidin (Streptomyces avidinii) (P22629 whole entry, looked up): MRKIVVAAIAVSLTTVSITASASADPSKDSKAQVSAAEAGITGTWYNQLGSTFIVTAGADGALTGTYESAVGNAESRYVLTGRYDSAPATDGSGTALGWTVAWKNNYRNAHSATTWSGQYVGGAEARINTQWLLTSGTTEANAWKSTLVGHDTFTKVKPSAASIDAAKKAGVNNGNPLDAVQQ

`O=C1NC(=O)C2C1C=CC(C(O)c1ccc3c(c1)OCO3)N2Nc1ccc(Cl)cc1Cl` (stereo not given): the composite z-score in [1] was -0.002; in [6] it was 0.347; in assay [7], 0.249; in the assay with Torsin-1A (Homo sapiens) [8], 0.0858; in the assay with Torsin-1A (Homo sapiens) [9], -0.446; in [10] it was -0.116. Also, the z-score is -0.0416 (inactive) in assay [2], -0.238 (inactive) in assay [3], 0.0501 (inactive) in assay [4] and -0.329 (inactive) in assay [5].
In the case of `O=C(N1CCOCC1)[C@@]1(CCS(=O)(=O)c2ccccc2)COC(c2ccc(OCCCO)cc2)=N1`, the composite z-score was -0.102 in assay [1]; -0.411 in assay [6]; -0.374 in assay [7]; 0.385 in the assay with Torsin-1A (Homo sapiens) [8]; 0.65 with Torsin-1A (Homo sapiens) [9]; -0.784 in assay [10]. In addition, the z-score in [2] is -0.963 (inactive); in assay [3], 0.585 (inactive); in assay [4], 0.148 (inactive); in assay [5], 1.58 (inactive).
Turning to `[N-]=[N+]=Nc1ccccc1[C@@H]1OC(c2ccc(OCCCO)cc2)=N[C@]1(CCS(=O)(=O)c1ccccc1)C(=O)NCc1ccccc1`, the composite z-score in assay [1] stood at 0.554; in assay [6], 1.3; in assay [7], 0.293; with Torsin-1A (Homo sapiens) [8], 1.53; with Torsin-1A (Homo sapiens) [9], 1.29; in assay [10] it was 0.565. In addition, the z-score in assay [2] was -1.97 (inactive); in assay [3], 0.156 (inactive); in [4], -0.744 (inactive); in assay [5] it was -0.653 (inactive).
For `Cc1ccc(C(C)CC(O)C2C=CC3C(=O)N(Cc4ccccc4)C(=O)C3N2n2cnnc2)o1` (stereo not given), the composite z-score was 1.36 in assay [1]; 0.352 in [6]; 1.36 in assay [7]; 0.173 in the assay with Torsin-1A (Homo sapiens) [8]; 0.663 with Torsin-1A (Homo sapiens) [9]; -0.265 in assay [10]. Also, the z-score in [2] is -0.167 (inactive); in [3], 0.928 (inactive); in assay [4] it was 0.323 (inactive); in [5] it was 1.14 (inactive).
As to `CC[C@@H]1[C@@H]2C3C(=O)N(CC)C(=O)C3CC(=O)[C@@H]2[C@H](c2ccc(C)cc2)N1S(=O)(=O)c1ccc(C)cc1` (stereo not given in full), the composite z-score is 0.513 in [1]; 0.492 in [6]; -0.0523 in assay [7]; -0.087 with Torsin-1A (Homo sapiens) [8]; 0.645 with Torsin-1A (Homo sapiens) [9]; 1.18 in [10]. Also, the z-score in assay [2] is -3.1 (inactive); in assay [3], -1.88 (inactive); in assay [4] it was -0.424 (inactive); in assay [5] it was -0.42 (inactive).
Regarding `C[N+](C)(C)CCCCCCNC(=O)[C@H]1C[C@H]2C(=O)N3CCC[C@H]3C(=O)N2[C@H]1c1cccc(OCCO)c1`, the composite z-score in [1] was 0.544; in assay [6], -0.278; in assay [7], -0.0112; in the assay with Torsin-1A (Homo sapiens) [8] it was 1.98; in the assay with Torsin-1A (Homo sapiens) [9], 1.71; in assay [10], 2.15. For the same compound, the z-score in assay [2] is -0.0803 (inactive); in assay [3] it was 0.236 (inactive); in assay [4] it was -0.532 (inactive); in assay [5], -0.583 (inactive).
As for `CC1CC/C=C\[C@H]2OC34C=CCN(c5ccc(Cl)cc5)C(=O)[C@H]3N(C(CO)C(C)C)C(=O)[C@]4(C)C2C(=O)O1` (stereo not given in full), the composite z-score in [1] was -0.293; in [6], -1.17; in assay [7] it was -0.128; in the assay with Torsin-1A (Homo sapiens) [8], 1.3; with Torsin-1A (Homo sapiens) [9] it was 1.45; in assay [10], 0.14. In addition, the z-score in [2] was 0.24 (inactive); in [3], 0.971 (inactive); in [4] it was 0.199 (inactive); in assay [5] it was -0.27 (inactive).
In the case of `[N-]=[N+]=NCc1ccccc1C[C@@]1(C(=O)NCCN2CCOCC2)N=C(c2ccc(OCCCO)cc2)O[C@@H]1c1ccccc1CN=[N+]=[N-]`, the composite z-score is 0.784 in [1]; 0.697 in assay [6]; 0.196 in assay [7]; -0.0348 in the assay with Torsin-1A (Homo sapiens) [8]; 0.472 in the assay with Torsin-1A (Homo sapiens) [9]; 0.619 in [10]. Also, the z-score in assay [2] was -2.99 (inactive); in assay [3] it was 0.497 (inactive); in [4], -0.641 (inactive); in assay [5], -0.781 (inactive).
On to `COCC1=C([C@H](O)CCc2ccccc2)[C@H](CO)[C@@H]2C(=O)N(C)C(=O)[C@@H]2C1`, for which the composite z-score is -0.147 in [1]; -0.11 in assay [6]; -0.0313 in assay [7]; 0.389 with Torsin-1A (Homo sapiens) [8]; 0.414 with Torsin-1A (Homo sapiens) [9]; 0.552 in assay [10]. For the same compound, the z-score in [2] is -0.398 (inactive); in assay [3], -0.668 (inactive); in assay [4], 0.496 (inactive); in [5], -1.67 (inactive).
`C=CCNC(=O)[C@H]1[C@@H]2C(=O)O[C@@H](c3ccccc3)[C@@H](c3ccccc3)N2[C@@H](c2ccc(OCCO)cc2)[C@]12C(=O)N(C(=O)OCCOC)c1ccc(C#CC3=CCCCC3)cc12`: the composite z-score in [1] was -0.0184; in assay [6], 0.716; in assay [7], 0.18; in the assay with Torsin-1A (Homo sapiens) [8] it was 0.689; with Torsin-1A (Homo sapiens) [9] it was 0.868; in [10], 1.32. In addition, the z-score was -4.77 (inactive) in assay [2], 1.09 (inactive) in assay [3], -0.0647 (inactive) in assay [4] and -0.638 (inactive) in assay [5].
Turning to `COc1cc(NN2C(C(O)c3ccc(I)cc3)C=CC3C(=O)N(C)C(=O)C32)cc(OC)c1OC` (stereo not given), the composite z-score in assay [1] was 0.212; in assay [6], -0.105; in assay [7], 0.0074; with Torsin-1A (Homo sapiens) [8], -0.442; with Torsin-1A (Homo sapiens) [9], 1.42; in assay [10] it was -0.441. In addition, the z-score in [2] was -2.58 (inactive); in [3], -0.126 (inactive); in assay [4], -0.326 (inactive); in [5] it was -0.445 (inactive).
Consider `COc1cc(C(O)C2C=CC3C(=O)NC(=O)C3N2Nc2ccc(Cl)cc2Cl)cc(OC)c1OC` (stereo not given), for which the composite z-score in assay [1] was 0.273; in [6] it was 1.59; in assay [7], 0.115; with Torsin-1A (Homo sapiens) [8], -0.69; with Torsin-1A (Homo sapiens) [9], 0.81; in assay [10] it was 0.245. The z-score in assay [2] was 0.127 (inactive); in assay [3], -0.591 (inactive); in assay [4] it was 0.622 (inactive); in assay [5], 0.472 (inactive).
In the case of `CCOC(=O)C[C@H]1[C@H](OC(=O)c2cc3ccccc3oc2=O)[C@@H](NC(=O)c2ccc3ccccc3n2)c2cc(OCCCO)ccc2N1C(=O)c1ccc2ccccc2n1`, the composite z-score in assay [1] stood at 0.27; in [6], 0.617; in [7] it was 0.539; in the assay with Torsin-1A (Homo sapiens) [8] it was 0.916; with Torsin-1A (Homo sapiens) [9], 0.378; in [10], 1.46. Moreover, the z-score is -0.529 (inactive) in [2], 0.954 (inactive) in assay [3], 11.8 (active) in [4] and -1.72 (inactive) in assay [5].
In the case of `NC(=O)NCC#Cc1ccc2c(c1)[C@]1(C(=O)N2)[C@H](c2ccc(OCCO)cc2)N2[C@H](c3ccccc3)[C@H](c3ccccc3)OC(=O)[C@H]2[C@@H]1C(=O)N1CCCCCCC1`, the composite z-score in [1] stood at 1.4; in assay [6], 3.11; in assay [7] it was 1.93; with Torsin-1A (Homo sapiens) [8] it was 0.533; in the assay with Torsin-1A (Homo sapiens) [9], 1.02; in assay [10], 1.35. Moreover, the z-score is 0.132 (inactive) in [2], 0.848 (inactive) in assay [3], -0.0515 (inactive) in assay [4] and 0.449 (inactive) in [5].
Regarding `[N-]=[N+]=NCc1ccccc1C[C@]1(C(=O)NCCN2CCOCC2)N=C(c2ccc(OCCCO)cc2)O[C@H]1c1ccccc1`, the composite z-score in [1] is 0.461; in [6], -0.0127; in [7], 0.364; with Torsin-1A (Homo sapiens) [8] it was 1.39; with Torsin-1A (Homo sapiens) [9], 0.531; in assay [10] it was 1.1. The z-score in [2] was -4.59 (inactive); in assay [3], -1.63 (inactive); in [4], 1.11 (inactive); in assay [5], -0.838 (inactive).
